Assay [1] in a line: Cell Viability - LYMP2-012 (AID 982; active means well fitted cell-killing curve with a large enough effect;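 further: cellular ATP by luciferase luminescence where a drop means cytotoxicity; cells exposed to compound for one day before reading; 0% = DMSO only and full loss = 92 µM tetraoctylammonium bromide; nearly all actives have a fitted effect of over 55% in size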).
The nature of assay [2]: Cell Viability - LYMP2-014 (AID 983; active means well fitted cell-killing curve with a large enough effect;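 further: plate controls were DMSO only for no effect and 92 µM tetraoctylammonium bromide for full effect; nearly all actives have a fitted effect of over 50% in size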). Put shortly:
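2500 cells/well, 5 hr 37 C; cpd 24 hr 37 C, complete medium; CellTiter-Glo 30 min RT, luminescence; ATP loss = toxicity; AC50 via Hill eqn; tetraoctylammonium bromide positive control.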

Assay [3] can be described thus: Cell Viability - LYMP2-016 (AID 984; active means well fitted cell-killing curve with a large enough effect;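 further: cells exposed to compound for 24 hours at 37 °C; on the % scale 0 is the no-effect control and ±100 the full control effect; nearly all actives have a fitted effect of over 55% in size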). An outline of the steps:
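qHTS, 1536-well: 2500 LYMP2-016 cells/well, 5 hr 37 C, compound added, 24 hr 37 C, CellTiter-Glo 30 min RT, luminescence. Tetraoctylammonium bromide positive control. AC50 via Hill fit.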

Assay [4] is described as follows: Cell Viability - LYMP2-018 (AID 985; active means well fitted cell-killing curve with a large enough effect;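 further: plate controls were DMSO only for no effect and tetraoctylammonium bromide at 92 µM for full effect; nearly all actives have a fitted effect of over 50% in size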). An outline of the steps: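 2500 cells/well; 5 hr 37 C; cmpd 24 hr 37 C, complete medium; CellTiter-Glo 30 min RT; luminescence. Tetraoctylammonium bromide positive control. AC50 via Hill fit.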
Assay [5] can be described thus: Cell Viability - LYMP2-020 (AID 986; active means well fitted cell-killing curve with a large enough effect;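 further: plate controls were DMSO only for no effect and tetraoctylammonium bromide at 92 µM for full effect; nearly all actives have a fitted effect of over 55% in size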). An outline of the steps: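 qHTS, 2500 cells/well; 5 hr then 24 hr compound exposure, 37 C; CellTiter-Glo luminescence after 30 min RT; ATP decrease taken as cytotoxicity; AC50 via Hill equation; tetraoctylammonium bromide positive control.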
A short description of assay [6]: Cell Viability - LYMP2-024 (AID 988; active means well fitted cell-killing curve with a large enough effect;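 further: plate controls were DMSO only for no effect and 92 µM tetraoctylammonium bromide for full effect; nearly all actives have a fitted effect of over 60% in size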). An outline of the steps:
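ATP-based luminescence (CellTiter-Glo, 30 min RT) after 24 h compound exposure at 37 C of 2500 lymphoblastoid cells/well; decrease in ATP taken as cytotoxicity. qHTS concentration-response fitted to standard Hill equation for AC50.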

Assay [7] can be described thus: Cell Viability - LYMP2-026 (AID 989; active means well fitted cell-killing curve with a large enough effect; further: on the % scale 0 is the no-effect control and ±100 the full control effect; nearly all actives have a fitted effect of over 50% in size). Put shortly: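 qHTS cytotoxicity: 2500 cells/well, 5 hr 37 C, compound 24 hr 37 C, CellTiter-Glo 30 min RT, luminescence. Tetraoctylammonium bromide positive control. AC50 via standard Hill fit.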
Assay [8] is described as follows: Cell Viability - LYMP1-002 - Assay at 24 hr (AID 993; active means well fitted cell-killing curve with a large enough effect; further: on the % scale 0 is the no-effect control and ±100 the full control effect). Put shortly: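 CellTiter-Glo luminescence (intracellular ATP) after 24 h compound exposure, 37 C, in LYMP1-002 human lymphoblastoid cells; decreased ATP taken as cytotoxicity. AC50 from standard Hill fit of concentration-response curves.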
Assay [9] is described as follows: Cell Viability - LYMP1-002 - Assay at 40 hr (AID 994; active means well fitted cell-killing curve with a large enough effect;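 further: 0% = DMSO only and full inhibition = 92 µM tetraoctylammonium bromide; nearly all actives have a fitted effect of over 60% in size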). Put shortly:
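qHTS cytotoxicity; 2500 cells/well, 5 hr 37 C settle, compound 40 hr 37 C. CellTiter-Glo, 30 min RT, luminescence (ATP). Concentration-response, Hill fit → AC50. Pos. ctrl tetraoctylammonium bromide.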

Assay [10] can be described thus: qHTS Assay for Lipid Storage Modulators (AID 1519). On activity change, negative = inhibition: on the % scale 0 is the no-effect control and ±100 the full control effect. The following applies: Drosophila S3 cells, BODIPY lipid droplet/cell ratio, laser cytometry, cells loaded with oleic acid. An outline of the steps:
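Cells seeded at 5,000 per well were treated with compounds over a concentration series and loaded with oleic acid (400 uM, as added). Lipid droplet fluorescence (488 nm excitation, 500-530 nm channel) was read by laser-scanning cytometry and normalized to 20 uM Triacsin C.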
Background: Quantitative high-throughput screening tests each substance at several concentrations.

Assay [11] in a line: qHTS Assay for Identification of Small Molecule Inducers of Hypoxia Response (AID 2120; active means well fitted curve in the direction sought with a large enough effect in the signal ratio, with a control signal flat, not every such curve was filed as active; the % refers to the signal ratio; further: 0% is about no effect). An outline of the steps: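 Read-out: CCF4 FRET emission ratio 460nm/530nm (excitation 405nm), converted to %Activity, with AC50 fitted across a compound titration. ME-180 cells carried an HRE-driven beta-lactamase reporter; compound exposure 17 h, 37 degrees C.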
The target in assay [12] is Bile acid receptor (Homo sapiens) (UniProt Q96RI1). Nature of the assay: qHTS assay for small molecule antagonists of farnesoid X receptor signaling (AID 588526). Further: potency means the concentration at half of the fitted maximal effect. Put shortly:
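Antagonist mode: titrated compounds tested against chenodeoxycholic acid stimulation (normalized to 50 uM CDCA and DMSO) in GeneBLAzer HEK293T cells for 16 h. Beta-lactamase read by CCF4 fluorescence; IC50 from Hill fits.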

For assay [13] the target is unchanged. The assay can be described thus: qHTS assay for small molecule agonists of farnesoid X receptor signaling (AID 588527).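 Further: 0% = vehicle basal and 100% = reference agonist.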 The following applies: HEK293T FXR-UAS-bla, beta-lactamase ratio, 16 h; activation: stronger effect = higher value. Put shortly: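 FXR-UAS-bla HEK293T, 10% dialyzed FBS; cpds up to 92 uM titration, 16 h 37 C; CCF4 dye 2 h RT; fluorescence. Normalized to chenodeoxycholic acid 100 uM (100%) and DMSO (0%); Hill fit gives EC50, efficacy.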

Assay [14] has as its target Glucocorticoid receptor (Homo sapiens) (UniProt P04150). The assay can be described thus: qHTS assay for small molecule agonists of glucocorticoid receptor signaling (AID 588532; active means well fitted curve in the direction sought with a large enough effect in the signal ratio, with a control signal flat; the % refers to the signal ratio;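 further: 100% = dexamethasone at 0.1 µM and 0% = DMSO only wells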). Particulars: HeLa MMTV-bla, beta-lactamase ratio, agonist, 18 h; stronger effect = higher value; percent of dexamethasone control, DMSO zero. Put shortly: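 HeLa GRE-bla reporter cells; 18 h compound exposure at 37 C; 2 h CCF4 loading at room temperature; fluorescence at 460 and 530 nm; EC50 by Hill equation.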

The target in assay [15] is Vitamin D3 receptor (Homo sapiens) (UniProt P11473). The assay can be described thus: qHTS assay for small molecule antagonists of vitamin D receptor signaling (AID 588541).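 Further: receptor activated by calcitriol during compound treatment; on the % scale 0 is the no-effect control and ±100 the full control effect.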 Put shortly:
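VDR-UAS-bla HEK293T cells in 2% charcoal-stripped FBS were stimulated with 1-alpha,25-dihydroxyvitamin D3 (3 nM final) plus compound for 16 h at 37 C. The beta-lactamase CCF4 readout was normalized to 50 nM agonist and DMSO, and Hill fits gave IC50.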

Assay [16] has the same target. Nature of the assay: qHTS assay for small molecule agonists of vitamin D receptor signaling (AID 588543).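 Further: 0% = DMSO basal and 100% = reference agonist control.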 Put shortly: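 β-lactamase reporter, VDR-UAS-bla HEK293T, agonist mode. Cells plated 5 h at 37 °C, compound titration 16 h at 37 °C, CCF4 dye 2 h RT, ratio 460/530 nm. Hill fit → EC50, efficacy vs 50 nM 1α,25-(OH)2D3.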
The nature of assay [17]: qHTS assay for small molecule agonists of retinoid X receptor alpha signaling (AID 588544).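 On activation: 0% = DMSO basal wells and 100% = reference agonist.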 Particulars: HEK293T RXRa-UAS-bla, beta-lactamase reporter, 18 h; 530 nm emission.
The target in assay [18] is Retinoic acid receptor RXR-alpha (Homo sapiens) (UniProt P19793). The assay is described as above.
Sequence of Retinoic acid receptor RXR-alpha (Homo sapiens) (P19793 whole entry, looked up): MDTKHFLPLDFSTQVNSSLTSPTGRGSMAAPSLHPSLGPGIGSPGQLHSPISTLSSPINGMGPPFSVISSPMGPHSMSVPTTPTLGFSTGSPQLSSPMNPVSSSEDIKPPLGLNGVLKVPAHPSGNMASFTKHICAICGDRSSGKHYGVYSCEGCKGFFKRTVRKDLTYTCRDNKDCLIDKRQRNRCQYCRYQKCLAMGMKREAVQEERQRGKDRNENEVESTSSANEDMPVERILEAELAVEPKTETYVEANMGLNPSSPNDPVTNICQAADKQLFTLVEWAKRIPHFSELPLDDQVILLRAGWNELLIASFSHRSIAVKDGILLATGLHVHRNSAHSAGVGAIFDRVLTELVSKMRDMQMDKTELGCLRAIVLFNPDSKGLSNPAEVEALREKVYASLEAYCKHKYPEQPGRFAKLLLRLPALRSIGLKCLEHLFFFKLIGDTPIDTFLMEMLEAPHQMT
The target in assay [19] is Thyroid hormone receptor beta (Homo sapiens) (UniProt P10828). Nature of the assay: qHTS assay for small molecule agonists of thyroid hormone receptor beta signaling (AID 588545).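 Further: 0% = DMSO only and 100% = 10 nM T3.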 An outline of the steps: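 Efficacy and EC50 values derive from Hill fits of qHTS titration data, normalized to 10 nM T3 and DMSO-only wells. HEK 293 reporter cells were stimulated for 18 hrs at 37 C, with beta-lactamase activity measured by CCF4 fluorescence.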
Sequence of Thyroid hormone receptor beta (Homo sapiens) (P10828 whole entry, looked up): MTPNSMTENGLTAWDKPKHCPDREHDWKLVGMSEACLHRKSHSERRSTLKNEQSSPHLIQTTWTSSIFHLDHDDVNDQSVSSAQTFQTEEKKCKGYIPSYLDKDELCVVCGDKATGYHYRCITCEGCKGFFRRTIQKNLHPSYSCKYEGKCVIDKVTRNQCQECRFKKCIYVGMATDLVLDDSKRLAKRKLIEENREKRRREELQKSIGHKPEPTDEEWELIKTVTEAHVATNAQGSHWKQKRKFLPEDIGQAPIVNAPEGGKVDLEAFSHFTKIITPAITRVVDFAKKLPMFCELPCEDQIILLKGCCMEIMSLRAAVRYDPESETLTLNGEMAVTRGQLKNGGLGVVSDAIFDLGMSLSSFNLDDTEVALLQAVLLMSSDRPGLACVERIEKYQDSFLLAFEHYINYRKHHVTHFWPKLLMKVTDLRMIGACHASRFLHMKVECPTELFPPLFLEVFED

A short description of assay [20]: qHTS assay for small molecule antagonists of retinoid X receptor alpha signaling (AID 588546; active means well fitted inhibition curve with a large enough effect in the signal ratio, with a control signal flat, not every such curve was filed as active; the % refers to the signal ratio;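 further: cells stimulated with 9-cis-retinoic acid as agonist; on the % scale 0 is the no-effect control and ±100 the full control effect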). The following applies: HEK293T RXRa-UAS-bla, beta-lactamase ratio, antagonist mode; measured here: W530 green channel, cytotoxicity proxy. An outline of the steps:
(§1)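 Beta-lactamase reporter inhibition, read as CCF4 fluorescence ratio (ex 405, em 460/530 nm) after 2 h at RT. HEK293T UAS-bla cells, 2500/well, were stimulated with 9-cis-RA at 500 or 100 nM final alongside test compound for 18 h at 37 C.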

Assay [21] addresses Retinoic acid receptor RXR-alpha (Homo sapiens) (UniProt P19793). Described as above. Particulars: HEK293T RXRa-UAS-bla, beta-lactamase ratio, antagonist mode. An outline of the steps:
as §1

Several values for one entry are separate records, joined by “and”; a condition that tells them apart may be missing. Equal entries are not always repeated. Inconclusive results are not listed. Activity calls are given as the source filed them. Unless noted, the call rests on the fitted dose curve.

Sequence of Bile acid receptor (Homo sapiens) (Q96RI1 whole entry, looked up): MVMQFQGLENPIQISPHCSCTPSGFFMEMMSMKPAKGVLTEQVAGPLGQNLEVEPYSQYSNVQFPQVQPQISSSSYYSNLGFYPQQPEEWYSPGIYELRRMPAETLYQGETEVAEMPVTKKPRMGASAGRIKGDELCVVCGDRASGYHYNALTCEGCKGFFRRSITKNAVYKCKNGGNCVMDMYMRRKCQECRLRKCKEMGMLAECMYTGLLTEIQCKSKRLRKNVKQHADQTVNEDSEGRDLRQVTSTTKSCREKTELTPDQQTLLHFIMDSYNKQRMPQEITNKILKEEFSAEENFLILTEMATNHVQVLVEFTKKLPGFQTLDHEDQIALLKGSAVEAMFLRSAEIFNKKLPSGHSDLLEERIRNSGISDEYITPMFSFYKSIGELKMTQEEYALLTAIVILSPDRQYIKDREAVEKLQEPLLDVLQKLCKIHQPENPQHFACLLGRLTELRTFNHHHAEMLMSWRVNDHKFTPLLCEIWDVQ
Sequence of Vitamin D3 receptor (Homo sapiens) (P11473 whole entry, looked up): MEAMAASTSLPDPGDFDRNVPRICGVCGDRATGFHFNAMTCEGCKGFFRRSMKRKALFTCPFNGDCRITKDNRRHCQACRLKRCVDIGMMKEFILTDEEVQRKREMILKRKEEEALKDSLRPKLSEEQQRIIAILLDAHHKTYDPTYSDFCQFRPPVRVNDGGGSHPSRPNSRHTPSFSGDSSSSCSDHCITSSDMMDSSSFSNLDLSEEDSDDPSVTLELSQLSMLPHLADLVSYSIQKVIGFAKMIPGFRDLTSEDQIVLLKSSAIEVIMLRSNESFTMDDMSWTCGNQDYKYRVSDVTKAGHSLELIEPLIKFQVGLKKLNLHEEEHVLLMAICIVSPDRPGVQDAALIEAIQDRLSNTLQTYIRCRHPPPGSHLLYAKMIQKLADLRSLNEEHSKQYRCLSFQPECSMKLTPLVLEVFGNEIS
Sequence of Glucocorticoid receptor (Homo sapiens) (P04150 whole entry, looked up): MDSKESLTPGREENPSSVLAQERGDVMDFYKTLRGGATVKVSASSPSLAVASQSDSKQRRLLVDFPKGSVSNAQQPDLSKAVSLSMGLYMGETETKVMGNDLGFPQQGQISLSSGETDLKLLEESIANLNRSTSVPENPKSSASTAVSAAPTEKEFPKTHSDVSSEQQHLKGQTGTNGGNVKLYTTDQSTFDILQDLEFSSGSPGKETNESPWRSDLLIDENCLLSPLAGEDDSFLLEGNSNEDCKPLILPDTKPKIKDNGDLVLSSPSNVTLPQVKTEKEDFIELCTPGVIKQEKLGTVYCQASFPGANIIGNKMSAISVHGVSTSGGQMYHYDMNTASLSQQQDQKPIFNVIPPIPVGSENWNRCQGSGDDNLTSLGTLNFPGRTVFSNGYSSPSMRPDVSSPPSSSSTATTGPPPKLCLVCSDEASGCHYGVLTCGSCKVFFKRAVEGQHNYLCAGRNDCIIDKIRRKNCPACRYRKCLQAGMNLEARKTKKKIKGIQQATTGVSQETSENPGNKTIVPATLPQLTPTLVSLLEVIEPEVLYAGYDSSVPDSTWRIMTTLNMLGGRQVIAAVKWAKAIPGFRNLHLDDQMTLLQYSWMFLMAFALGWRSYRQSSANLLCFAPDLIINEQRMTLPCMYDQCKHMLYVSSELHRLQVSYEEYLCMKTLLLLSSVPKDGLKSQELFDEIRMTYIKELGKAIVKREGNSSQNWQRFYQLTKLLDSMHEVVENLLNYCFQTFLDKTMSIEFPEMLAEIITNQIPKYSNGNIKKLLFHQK

On to `Oc1c(Cl)c(Cl)c(Cl)c(Cl)c1Cl`, for which the outcome in assay [1], in assay [2], in assay [3], in assay [4], in assay [5] and in assay [6] was inactive. The compound was called inactive in assay [7], in assay [8], in [11], in assay [15] and in [18]. Also, the Potency entry in [9], in [16] and in [19] was “inactive” throughout. The activity change, negative = inhibition in assay [10] (at 57.5 µM (top of the series)) is -4.15% (inactive). Also, the max response in assay [10] (measured here: cell count channel max response) was -3.69%; in [10] (measured here: lipid channel max response) it was -7.5%; in assay [17] it was 19.6%; in assay [20] it was -15.3% and -8.92%; in [21], 12.8% (inactive) and -17.7% (inactive). Further, in assay [12], the Potency was 25.1 µM (active). The activation in [13] is 0.631% (inactive) and 4.93% (inactive); in assay [14] it was -3.18% (inactive).

Values taken from PubChem BioAssay (NCATS).
